In the library only some 18% were active in any assay of this set; here they are far more common.
Six1-Eya2 blk – blocks human Six1 binding to Eya2; Q15475+O00167; AlphaScreen GST-Six1/His-Eya2 binding, biochemical; hits give low values; activity change, % (no concentration beside the values); actives 0.56% (n = 360,000); AID 651725; in the data active = activity change below about -65%; inconclusive = mostly about -30% to -63%
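Compounds are tested against tagged Six1 and Eya2 proteins bridged by glutathione donor and nickel acceptor beads; after a one-hour incubation at 37 °C without light, AlphaScreen emission is recorded.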
TDP1 cell noCPT – qHTS for Inhibitors of human tyrosyl-DNA phosphodiesterase 1 (TDP1): qHTS in cells in absence of CPT. DT40 Tdp1-/- hTDP1 cells, no CPT, ATP luminescence, 48 h. Potency, µM (titrated, usually from 46.2 µM), for the others: at the top dose activity change, negative = growth inhibition, actives largely listed as inhibitors. actives 15% (n = 420,000). AID 686978, 2013; also: potency is read from the fitted curve at half-maximal effect; nearly all actives have a fitted effect of over 55% in size
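Luminescent ATP content (CellTiter-Glo) served as the growth readout. Knockout chicken DT40 cells expressing human TDP1 were exposed to compounds without camptothecin for a minimum 48 hr at 37 °C.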
IL-1B inflam inh – inhibitors of inflammasome signaling (IL-1 beta secretion); AID 743279; THP-1 LPS/ATP IL-1B secretion, AlphaLISA, 16 h; hits give low values; activity change, % at 57.5 µM; actives 4.7% (n = 360,000); in the data active = activity change below about -50%; inconclusive = mostly about -30% to -49%
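Secreted IL-1B measured by AlphaLISA bead assay after 16 h compound exposure of THP-1 cells; compounds (final up to 57.5 uM) added 1 h before LPS (250 ng/mL) and ATP (1.25 mM) stimulation; lower signal means less secretion.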
CtBP-E1A blk – CtBP/E1A binding inhibition | AlphaScreen GST-E1A/His-CtBP binding, 1536-well; hits give low values | activity change, % (concentration not given with the values) | actives 0.49% (n = 340,000) | AID 651724; in the data active = activity change below about -65%; inconclusive = mostly about -30% to -63%
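AlphaScreen with 125 nM GST-E1A and 125 nM His-CtBP (5X stocks) in Tris pH 8.0, 300 mM NaCl, BSA, Tween 20, TCEP. Compounds preincubated 2 h at 37 deg C, then glutathione donor/nickel acceptor beads added for 1 h at 37 deg C in dark.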
TDP1 inh – inhibitors of human tyrosyl-DNA phosphodiesterase TDP1. AID 485290. recombinant TDP1, AlphaScreen DNA substrate cleavage. actives 0.28% (n = 350,000). Potency, µM (doses to about 130 µM), for inactives: at the highest dose activity change, negative = inhibition, most hits filed as inhibitors. Q9NUW8; also: potency is read from the fitted curve at half-maximal effect; nearly all actives have a fitted effect of over 40% in size
Target sequence (Q9NUW8 whole entry, looked up): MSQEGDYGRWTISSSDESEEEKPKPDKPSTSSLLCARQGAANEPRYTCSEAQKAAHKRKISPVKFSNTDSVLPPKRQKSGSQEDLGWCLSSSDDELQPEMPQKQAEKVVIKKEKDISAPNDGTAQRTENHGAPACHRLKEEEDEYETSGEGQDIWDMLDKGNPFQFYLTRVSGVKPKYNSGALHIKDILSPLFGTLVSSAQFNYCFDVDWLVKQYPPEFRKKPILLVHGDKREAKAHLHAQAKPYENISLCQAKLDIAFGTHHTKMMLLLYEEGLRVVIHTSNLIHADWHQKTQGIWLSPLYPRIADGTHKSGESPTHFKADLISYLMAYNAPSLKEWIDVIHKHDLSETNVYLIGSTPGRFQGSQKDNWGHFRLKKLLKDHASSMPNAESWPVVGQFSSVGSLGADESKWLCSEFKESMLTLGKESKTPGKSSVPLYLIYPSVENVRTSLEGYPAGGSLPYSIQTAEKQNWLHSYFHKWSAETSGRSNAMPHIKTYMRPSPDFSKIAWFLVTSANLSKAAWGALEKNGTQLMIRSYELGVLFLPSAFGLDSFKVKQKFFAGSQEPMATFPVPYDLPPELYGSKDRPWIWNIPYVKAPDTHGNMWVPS
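Recombinant E. coli-expressed Tdp1 (1 nM) preincubated with compound 15 min at RT, then 5'-biotin/3'-phosphotyrosine-FITC DNA substrate (15 nM) added for 5 min. AlphaScreen beads (10 ug/ml) added, 10 min RT; tyrosine-FITC cleavage read as signal loss.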
TDP1 cell CPT – growth inhibition of DT40 Tdp1-/-;hTDP1 cells with camptothecin (screen for TDP1 inhibitors). chicken DT40 Tdp1-/-;hTDP1 cells + 20 nM CPT, ATP luminescence, 48 h. Potency, µM (titrated, usually from 46.2 µM), for the others: at the highest dose activity change, negative = growth inhibition, most hits filed as inhibitors. AID 686979. actives 12% (n = 420,000); also: potency is read from the fitted curve at half-maximal effect; nearly all actives have a fitted effect of over 55% in size
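Chicken DT40 Tdp1-/- cells complemented with human TDP1, 400 cells/well, exposed to compounds plus 20 nM camptothecin for at least 48 h at 37 C; viability read as ATP content by CellTiter-Glo luminescence.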
* marks the source's active call; other numbers are inactive results; u = inconclusive; x = no result given; [ ] = remark or other dose. Unless noted, calls follow the shape of the dose curve; as a rule, active = well fitted curve in the direction sought with a large enough effect; inconclusive = small, poorly fitted or top-dose-only effect, or another doubt; inactive = no such curve, though single readings can be large; an effect the other way counts as inactive or inconclusive. % is scaled to controls: 0 for no effect and ±100 for the full control effect.

SMILES	Six1-Eya2 blk	TDP1 cell noCPT	IL-1B inflam inh	CtBP-E1A blk	TDP1 inh	TDP1 cell CPT
C=CS(=O)(=O)c1ccc(Oc2ccc(S(=O)(=O)C=C)cc2)cc1	0	2.3µM*	-105*	6	2%	2.3µM*
COc1ccc(/C=C2\COc3ccccc3C2=O)c(OC)c1	-3	u	2	-2	6%[0.0935 µM]	21µM*
CCc1cc2c(cc3c(=O)n(CC(=O)N4CCC(C)CC4)nc(CC)n32)s1	x	u	x	x	1%	16µM*
O=C(N1CCN(c2ccc(F)cc2)CC1)C1(c2cccs2)CCOCC1	-2	u	-13	-13	3%	-22%
Cc1cc(Cn2nnc3ccccc32)c(O)c(C(C)(C)C)c1	8	16µM*	25	x	-8%	16µM*
c1ccc(N2CCN(c3ncnc4sc5c(c34)CCC5)CC2)cc1	-27	21µM*	-7	-28	4%	21µM*
CCOC(=O)Nc1ccc2c(c1)Nc1ccccc1S2	u	21µM*	-66*	u	11%	23µM*
CC(C)C[C@@H](CN1CCCC1CN1C(=S)NC[C@@H]1Cc1ccccc1)N1C[C@H](Cc2ccc(O)cc2)N(CCc2ccccc2)C1=S (stereo partly drawn)	-8	u	9	1	x	18µM*
CCNc1nc(SCC(=O)Nc2ccc(Cl)c(Cl)c2)nc(N(C)C)n1	1	15µM*	13	6	3%	u
CC(C)CCNc1nc(N)c([N+](=O)[O-])c(NCC2CCCO2)n1 (stereo not drawn)	4	u	28	-1	4%	15µM*
CCC1=C(OC(=O)N(CC)CC)N2C(=O)OC(=NCCOC)[C@]2(Cc2ccccc2)[C@H]2C1=CC[C@H]1C(=O)N(CC)C(=O)[C@H]12	39	-5%	0	1	2%	-4%
COc1cc(CN2CCSCC2)c([N+](=O)[O-])cc1OC	-2	-5%	5	7	x	5%
CC(C)c1ccc(NC(=O)c2cnc3sc(N4CCCC4)nn3c2=O)cc1	x	2.1µM*	x	x	6%	2.9µM*
COc1nc(N)nc(NC(=O)c2cccs2)c1N=O	-6	2.3µM*	-87*	-12	x	2.1µM*
Cc1ccc(S(=O)(=O)N2C[C@@H]3[C@H]4CC[C@H](C4)[C@@H]3[C@@H](C)[C@H]2c2ccco2)cc1	3	15µM*	45	-1	3%[56.1 µM]	15µM*
Cn1nccc1-c1ccc(C(=O)Nc2cccc(NS(C)(=O)=O)c2)c2occc12	u	26µM*	-50*	u	x	u
CC(C)(C)NC(=O)C(c1ccnc2ccccc12)n1c(=O)c(-c2ccccc2)nc2ccccc21 (stereo not drawn)	-1	-24%	12	-4	x	-27%
O=C(Nc1ccccc1)Nc1ccc(Cl)c([N+](=O)[O-])c1	1	-15%	7	7	-1%	-19%
COc1cc(CNC(=O)CCC(=O)N2C[C@H]3C[C@H](C2)c2cccc(=O)n2C3)cc(OC)c1OC	-20	-2%	22	-5	x	-6%
CC(C)Cc1nc2sc3c(c2c(=O)n1N)CC(C)(C)OC3	5	10µM*	-4	5	3%	18µM*
CCOC(=O)N1CCN(C(=O)CSc2nnc(-c3cc(OC)ccc3OC)o2)CC1	-3	21µM*	-1	4	0%	15µM*
COc1ccc(C(CNC(=O)CCNS(=O)(=O)c2ccc(C)cc2)N2CCOCC2)cc1 (stereo not drawn)	0	1%	-18	5	-3%	5%
COCCNC(=O)C1CCCN(Cc2ccccc2)CC1 (stereo not drawn)	14	1%	u	-19	x	-22%
COc1ccc(-c2nc3ccccc3n2Cc2ccc(C(C)C)cc2)cc1	x	x	x	x	5%	x
O=C(CN1CCC(NC(=O)Nc2ccc(F)cc2)CC1)Nc1ccccc1[N+](=O)[O-]	5	21µM*	15	7	x	u
SMILES	Six1-Eya2 blk	TDP1 cell noCPT	IL-1B inflam inh	CtBP-E1A blk	TDP1 inh	TDP1 cell CPT
CCOC(=O)C1(C)NC(c2ccccc2F)C2C(=O)N(c3cccc(C(C)=O)c3)C(=O)C21 (stereo not drawn)	9	18µM*	13	-1	2%	23µM*
Cc1ccccc1-n1c(SCC(=O)c2c(N)n(C)c(=O)n(C)c2=O)nc2sc3c(c2c1=O)CCCC3	2	23µM*	10	3	0%	18µM*
COCCNC(=O)C1CCN(Cc2cc3ccccc3n2Cc2ccc(C)cc2)CC1	x	21µM*	x	x	1%	16µM*
CC1=CC(C)(C)n2c(O)c(N=N)c3c(C)c(C)cc1c32	-22	u	-9	-28	11%	-15%
Cc1cccc(NC(=O)c2onc3c2CCCC3)n1	9	u	-3	9	-1%	9.2µM*
Cc1cc(C)c(NC(=O)CSc2nc3ccc(N4C(=O)c5ccccc5C4=O)cc3s2)c(C)c1	-1	-15%	14	-18	6%	0%
CC1CC(NC(=O)CC#N)CC(C)(C)C1 (stereo not drawn)	2	-19%	12	-3	-5%	8%
COCCNc1oc(-c2ccccc2Cl)nc1S(=O)(=O)c1ccc(C)cc1	-2	u	-57*	2	-1%	u
Cc1cccc(Oc2nc(CN3CCOCC3)nc3sc4c(c23)CCCC4)c1	-9	u	u	-17	8%	u
C/C(=N\Nc1nc2ccccc2nc1C)c1ccccc1O	-2	0.092µM*	32	0	5%	0.13µM*
CCC1=Nc2cc(C(=O)NCCCOC(C)C)ccc2Sc2ccccc21	-3	u	12	-16	7%	u
CCOC(=O)N1CCN(S(=O)(=O)c2ccc(OCC(=O)OC)cc2)CC1	1	-7%	-64*	1	-2%	-26%
COc1cc2cc(CN(Cc3nnnn3C3CCCC3)C3CCCC3)c(=O)[nH]c2cc1OC	x	x	x	x	4%	x
